Inconclusive results are not listed. Active and inactive are the calls of the source. Calls follow the shape of the dose curve; as a rule, active = well fitted inhibition curve with a large enough effect; inconclusive = small, poorly fitted or top-dose-only effect; inactive = no such curve, though single readings can be large or run the other way.
Potency is read from the fitted curve at half-maximal effect.

A short description of the experiment: InCell qHTS Assay for Inhibitors of the mTORC1 Signaling Pathway in MEF (Tsc2-/-, p53-/-) Cells: Hit Validation.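 Also: phospho-S6 Ser235/236 signal normalized to propidium iodide cell count per well; nearly all actives have a fitted effect of over 75% in size.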 The settings on record: phospho-rpS6 immunofluorescence, 24 h; activity change, negative = inhibition: at 38.3 µM (top of the series). On the technique in general: Quantitative high-throughput screening tests each substance at several concentrations.
In the case of `CCOc1ccc(N(CC(=O)Nc2ccccc2CC)S(=O)(=O)c2c(C)noc2C)cc1`, the activity change, negative = inhibition was -100%.

`CC1C(=O)Nc2ccc(S(=O)(=O)Nc3ccccc3Br)cc2NC1=O` (configuration not stated): the activity change, negative = inhibition is -100%.

In the case of `CCc1cccc(NC(=O)c2oc3ccc4c(c3c2C)C(=O)CC(C)(C)O4)c1`, the activity change, negative = inhibition is -100%.

`CCOc1ccc(CCNC(=O)CCc2c(C)nc3cc(-c4ccccc4OC)nn3c2C)cc1`: the activity change, negative = inhibition was -100%.

For the molecule `COc1ccc(CCN2C(=O)c3[nH]nc(-c4ccccc4O)c3C2c2ccc(OC)c(OC)c2)cc1` (configuration not stated), the activity change, negative = inhibition was -100%.

For `Cc1cccc(Nc2nnc(-c3ccc(C)c(S(=O)(=O)N4CCN(C)CC4)c3)c3ccccc23)c1`, the activity change, negative = inhibition is -100%.

Consider `COc1ccc(-c2nc(S(=O)(=O)c3ccc(Cl)cc3)c(N3CCCCCC3)o2)cc1`, for which the activity change, negative = inhibition was -100%.

As to `COc1ccccc1-c1cc(C(=O)Nc2cc(OC)c(OC)c(OC)c2)no1`, the activity change, negative = inhibition was determined as 1.72%.

Consider `Cc1cc(Cl)ccc1NC(=O)CN1C(=O)C(=O)c2ccccc21`, for which the activity change, negative = inhibition is -16%.

`Oc1ccc(NCc2ccccc2OCc2ccc(Cl)cc2)cc1`: the activity change, negative = inhibition was -100%.

With `CCCC1=Nc2cc(C(=O)NC3CCCC3)ccc2Sc2ccc(C)cc21`, the activity change, negative = inhibition is -100%.

Take `COc1ccc(OC)c(NC2=C(c3ccccc3)C(=O)c3ccccc32)c1`: the activity change, negative = inhibition was -9.58%.

For the molecule `CC(CNC(=O)c1ccc(Nc2nc3ccccc3n3nnnc23)cc1)c1ccccc1` (configuration not stated), the activity change, negative = inhibition is -100%.

With `Cc1cccc(NC(=O)c2nc(S(C)(=O)=O)ncc2Cl)c1`, the Potency was 5.21 µM (active).

Take `Cc1ccccc1OCc1ccc(-c2nc(C#N)c(NCCCN(C)C)o2)o1`: the activity change, negative = inhibition was -100%.

As for `COc1ccc(OCC(O)Cn2c(=N)n(CCN3CCCCC3)c3ccccc32)cc1` (configuration not stated), the activity change, negative = inhibition was -100%.

As for `O=C(Nc1ccc2nc(SCC(=O)N3CCCc4ccccc43)sc2c1)c1ccccc1F`, the activity change, negative = inhibition was -100%.

For the molecule `Cc1ccc2c(c1)C(=O)C(=O)N2Cc1ccc(OC(C)C)cc1`, the activity change, negative = inhibition is -16.8%.

Turning to `COc1cc(Br)ccc1C1C(C(=O)Nc2ccc(C)cc2C)=C(C)Nc2nnnn21` (configuration not stated), the activity change, negative = inhibition is -100%.

Regarding `CC(C)OCc1cc(CN2CCN(c3cccc(C(F)(F)F)c3)CC2)c(O)c2ncccc12`, the activity change, negative = inhibition is -100%.

With `CC1=Nc2cc(C(=O)NC3CCCC3)ccc2Sc2ccc(Br)cc21`, the activity change, negative = inhibition was -100%.

As for `CCc1ccc(S(=O)(=O)N(C(=O)c2ccncc2)c2ccc3oc(C)c(C(=O)OC)c3c2)cc1`, the activity change, negative = inhibition was -100%.

For the molecule `COc1ccc(C(=O)Nc2ccc(OCc3cc(=O)n4ccccc4n3)cc2)cc1`, the activity change, negative = inhibition is -100%.

As to `CCOc1cc(CNc2ccc(O)cc2)ccc1OCc1ccc(Cl)cc1`, the activity change, negative = inhibition was -100%.

As to `CCOC(=O)C1CCN(c2cc3c(cc2NC(=O)c2ccccc2Cl)n(C)c(=O)n3C)CC1`, the activity change, negative = inhibition is -12.8%.

For `CCCCOC(=O)c1ccc(NC(=O)c2ccc3c(c2)CCN3S(=O)(=O)c2ccccc2)cc1`, the activity change, negative = inhibition is -100%.

For the molecule `O=C(NCCSc1c(-c2ccc(F)cc2)[nH]c2ccccc12)c1ccc(S(=O)(=O)N2CCOCC2)cc1`, the activity change, negative = inhibition is -100%.

As for `CCC(C)n1c(SCc2c(F)cccc2Cl)nc2ccsc2c1=O` (configuration not stated), the activity change, negative = inhibition was -100%.

Take `CCCN1C(=O)C(Cc2nc3ccccc3c(=O)n2CC)c2ccccc21` (configuration not stated): the activity change, negative = inhibition was -100%.

With `CCOc1ccc(NC(=O)N(Cc2c[nH]c3ccccc23)C2CCCCCC2)cc1`, the activity change, negative = inhibition was -100%.

Take `Cc1c(C(=O)OC2CCCCC2)[nH]c2c1C(=O)CC(c1ccccc1)C2` (configuration not stated): the activity change, negative = inhibition is -24.8%.

Consider `CCN1CCC(N(Cc2ccc(F)cc2)C(=O)Nc2ccc(C)c(F)c2)CC1`, for which the activity change, negative = inhibition was -100%.

On to `CCc1nn(CC(=O)NCc2ccccc2)c(=O)c2cccn12`, for which the activity change, negative = inhibition was -100%.

Consider `CCOC(=O)C(Cc1c[nH]c2ccccc12)NC(=O)COc1ccc(Cl)cc1` (configuration not stated), for which the activity change, negative = inhibition is -100%.

Regarding `CCOC(=O)c1c(NC(=O)c2ccc(S(=O)(=O)N(C)C)cc2)sc2c1CCN(C)C2`, the activity change, negative = inhibition is -26.7%.

With `CCc1ccc(OCC(=O)N(Cc2ccc(C)cc2)Cc2ccco2)cc1`, the activity change, negative = inhibition is -100%.

On to `CCOc1ccc(Nc2nc(N)c(C(=O)c3ccccc3Cl)s2)cc1`, for which the activity change, negative = inhibition was -100%.

The values above are taken from PubChem BioAssay AID651791 (National Center for Advancing Translational Sciences (NCATS), 2012).
